Cruzain noTriton = cruzain (T. cruzi) inhibition without detergent; purified cruzain, Z-FR-AMC fluorescence, no detergent; hit rate 2.3% among 200,000; Potency, µM, for inactives: max response, negative = inhibition, most hits filed as inhibitors; P25779;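 also: plate controls were enzyme without inhibitor for no effect and buffer without enzyme for full effect; nearly all actives have a fitted effect of over 40% in size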
Target sequence (P25779 123-467 limits assumed): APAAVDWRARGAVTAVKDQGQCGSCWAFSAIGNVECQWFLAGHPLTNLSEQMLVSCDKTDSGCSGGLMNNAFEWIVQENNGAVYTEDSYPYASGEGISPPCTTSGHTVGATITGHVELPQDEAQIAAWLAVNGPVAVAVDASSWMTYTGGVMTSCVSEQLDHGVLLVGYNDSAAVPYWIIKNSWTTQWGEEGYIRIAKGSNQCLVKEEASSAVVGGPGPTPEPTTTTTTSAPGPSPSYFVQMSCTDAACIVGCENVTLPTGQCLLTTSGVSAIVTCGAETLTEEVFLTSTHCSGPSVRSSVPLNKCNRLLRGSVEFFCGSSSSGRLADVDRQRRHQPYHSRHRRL
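Detergent-free condition (0.00005% Triton X-100) in acetate buffer pH 5.5 with DTT. 1.5 nM enzyme and compound were pre-mixed 15 min, then 2 uM Z-FR-AMC substrate added; reaction progress from fluorescence change between first and third reads (60 s).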
Cruzain inh Det = inhibitors of Trypanosoma cruzi cruzain with detergent; Potency, µM, for the others: max response, negative = inhibition, hits mostly inhibitors; hit rate 0.43% among 200,000; P25779; purified cruzain, Z-FR-AMC fluorescence, 0.01% Triton;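 also: plate controls were neutral wells for no effect and buffer without enzyme for full effect; nearly all actives have a fitted effect of over 40% in size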
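Enzyme 1.5 nM, Z-FR-AMC 2 uM, NaOAc 100 mM pH 5.5, DTT 5 mM, Triton X-100 0.01%; 15 min RT compound preincubation; kinetic ex360/em450, 60 s delta.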
Numbers without * were called inactive; ? = inconclusive. Hits are enriched below; roughly 2.4% of the tested compounds scored in any of these assays. Calls follow the shape of the dose curve; as a rule, active = well fitted curve in the direction sought with a large enough effect; inconclusive = small, poorly fitted or top-dose-only effect, or another doubt; inactive = no such curve, though single readings can be large; an effect the other way counts as inactive or inconclusive. Potency is read from the fitted curve at half-maximal effect.

SMILES	Cruzain noTriton	Cruzain inh Det
Nc1ccc(N=Nc2c(S(=O)(=O)O)cc3ccccc3c2S(=O)(=O)O)cc1	2%	3%
COc1cc(OC)c2c(-c3cccc(-c4cccc(C)c4)c3)cc(=O)oc2c1	10µM*	0%
O[N+]1=CC=CCC1=S.On1ccccc1=S.[Zn]	2.5µM*	3.2µM*
Cc1cccc(NC(=O)CN2C(=O)N/C(=C\c3ccc(N4CCOCC4)cc3)C2=O)c1	-21%	-4%
C=CCCC(=O)Nc1nc(C)c(-c2csc(Nc3cccc(OC)c3)n2)s1	16µM*	-5%
COc1ccc(-c2oc(NC(C)=O)c(C#N)c2-c2ccc(OC)cc2)cc1	16%	-9%
Cc1cccc(C)c1OCc1nnc(SCC(=O)Nc2ccccc2F)o1	-9%	-5%
CCCN1C(=O)C2(c3ccccc31)c1c(oc3ccc(C)cc3c1=O)C(=O)N2CCOC (stereo not given)	9%	-2%
Cc1ccc(NC(=O)Cn2nnc(C(=O)NCCc3ccccc3)c2N)cc1Cl	?	-4%
COc1ccc(CNC(=O)C(=O)Nc2c3c(nn2-c2ccccc2)CSC3)cc1	25µM*	-2%
Cc1cccc(NC(=O)c2nc[nH]c2C(=O)Nc2ccccc2[N+](=O)[O-])c1	10µM*	-1%
Cc1ccccc1Nc1nc(N)c(C(=O)c2ccccc2Cl)s1	?	-9%
O=C(NCCCN1CCN(c2ccccc2F)CC1)c1cc2c(s1)-c1ccccc1OC2	23%	-22%
Oc1ccc(N=C/C=C/c2cccc(Br)c2)cc1-c1nc2ccccc2s1	20µM*	-6%
N#CCC(=N)N1CCN(c2ccc(Cl)cc2)CC1	13µM*	-1%
N#Cc1cnn2cc(-c3ncc(C(F)(F)F)cc3Cl)cnc12	1%	1%
C=CCOC(=O)/C(=C/c1ccco1)NC(=O)/C=C/c1ccccc1	-28%	28µM*
CCOC(=O)c1cc(-c2ccccc2)n(CCC(=O)NCCc2ccccc2)c1C	-2%	0%
CCCSC1=C(C#N)C(c2cccs2)C(C(=O)Nc2ccccc2)=C(C)N1 (stereo not given)	25µM*	-12%
CCc1ccc(OCC(=O)Nc2cc(-c3ccc(C)cc3)no2)cc1	?	-3%
COc1ccc(-c2nnc(C3CCN(C(=O)c4ccccc4F)CC3)o2)cc1	-11%	-4%
Cc1ccc(N=Cc2c(O)n(-c3ccc4c(c3)OCO4)c(=O)c3ccccc23)cc1	3.2µM*	-3%
CCCCCCOC(=O)C(C#N)c1nc2ccccc2nc1N1CCN(C)CC1 (stereo not given)	4%	-2%
CC1CCC2(CC1)NC(=O)N(CC(=O)Nc1nc(-c3ccc(F)cc3)cs1)C2=O (stereo not given)	25µM*	6%
COC(=O)c1c(NC(=O)CSc2nc3ccccc3c(=O)n2Cc2ccco2)sc(C)c1C	25µM*	-2%
SMILES	Cruzain noTriton	Cruzain inh Det
CCn1c(C(=O)Nc2ccccc2C(=O)OC)cc2sc(Cl)cc21	6%	1%
Cc1ccccc1NC(=O)c1c(NC(=O)C(C)Oc2cccc(Cl)c2)sc2c1CCCC2 (stereo not given)	?	-2%
CC(=O)c1cccc(NC(=O)Cc2ccc(NC(=O)N3CCCCc4ccccc43)cc2)c1	?	-8%
Cn1c(=O)c2c(nc3n(-c4ccc(O)cc4)c(-c4ccc(Br)cc4)cn23)n(C)c1=O	-3%	4%
CC[C@](N)(C(=O)O)C(C)C	24%	4%
COc1cccc2sc(NC(=O)CS(=O)(=O)c3ccc(C)cc3)nc12	?	-2%
CC(=O)c1cccc(NC(=O)c2cc(-c3ccc4c(c3)OCCO4)on2)c1	-2%	0%
COc1ccc(Cl)cc1-c1nc(-c2ccc(Br)o2)no1	7.9µM*	10%
O=C(NCCc1ccccc1)/C(=C\c1ccc([N+](=O)[O-])cc1)NC(=O)c1ccc(Br)cc1	6.3µM*	-2%
N#C/C(=C/c1ccc(-c2ccccc2)o1)c1nc(-c2cccs2)cs1	7.9µM*	-10%
Cc1nn(-c2ccc([N+](=O)[O-])cc2)c2c1C(c1cccc(Br)c1)N1C(=N2)C(=O)Nc2ccccc21 (stereo not given)	4µM*	-3%
CS(=O)(=O)Nc1cccc(-c2ccc3ncnc(NCc4cccs4)c3c2)c1	-6%	-7%
Cc1ccc(Cl)cc1NCc1nnc2n1CCCCC2	-1%	2%
O=C(C1CCC(Cn2c(=O)c3sccc3n(Cc3ccc(F)cc3)c2=O)CC1)N1CCOCC1 (stereo not given)	?	-7%
O=C(NCc1ccc(OC(F)(F)F)cc1)C12CN(Cc3ccccc3)CC1C(c1cccc([N+](=O)[O-])c1)=NO2 (stereo not given)	20µM*	1%

Bioassay records as filed in PubChem BioAssay.
